A selection: hits, their analogues and other compounds. The true share with any hit is near 1.4%.
GC-A act: GC-A (human) enzyme activation; activation, % at 10 µM; P16066; actives 0.14% (n = 370,000); HEK293 GC-A cells, cGMP TR-FRET, EC30 ANP; 0% at EC30 ANP, 100% saturating ANP; in the data active means activation above about 40%
A3A deaminase: human APOBEC3A DNA deaminase inhibition; inhibition, % at 20 µM; actives 0.41% (n = 330,000); AID 493011; recombinant A3A, FAM/TAMRA ssDNA deamination fluorescence; P31941;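 active means at least 40% inhibition at 20 µM here, with at most 30% in a related deaminase screen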;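 further: plate controls were A3A with DMSO for no effect and wells lacking A3A enzyme for full effect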
Target sequence (P31941 whole entry, looked up): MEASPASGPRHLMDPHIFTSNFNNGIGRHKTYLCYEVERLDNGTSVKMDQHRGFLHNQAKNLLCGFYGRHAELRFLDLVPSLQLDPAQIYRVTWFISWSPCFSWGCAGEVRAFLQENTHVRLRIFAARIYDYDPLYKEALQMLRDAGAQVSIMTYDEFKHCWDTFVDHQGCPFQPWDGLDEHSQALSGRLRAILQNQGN
GC-B act: GC-B (human) receptor activation | actives 0.11% (n = 370,000) | activation, % at 10 µM | P20594 | HEK293-GC-B cells, CNP EC30, cGMP TR-FRET; 0% at EC30 CNP, 100% saturating CNP;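 active means activation at 10 µM reaching about 35% in either raw or pattern-adjusted values, limit read from the data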
APOBEC3G inh: blocks human APOBEC3G single-stranded DNA deamination | AID 493012 | inhibition, % at 20 µM | recombinant A3G, ssDNA deamination FAM/TAMRA fluorescence | actives 0.28% (n = 330,000) | Q9HC16;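 active means inhibition of at least 40% at 20 µM, with no more than 30% in the related APOBEC3A deaminase screen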;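 further: plate controls were DMSO wells with A3G for no effect and wells lacking A3G enzyme for full effect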
Target sequence (Q9HC16 whole entry, looked up): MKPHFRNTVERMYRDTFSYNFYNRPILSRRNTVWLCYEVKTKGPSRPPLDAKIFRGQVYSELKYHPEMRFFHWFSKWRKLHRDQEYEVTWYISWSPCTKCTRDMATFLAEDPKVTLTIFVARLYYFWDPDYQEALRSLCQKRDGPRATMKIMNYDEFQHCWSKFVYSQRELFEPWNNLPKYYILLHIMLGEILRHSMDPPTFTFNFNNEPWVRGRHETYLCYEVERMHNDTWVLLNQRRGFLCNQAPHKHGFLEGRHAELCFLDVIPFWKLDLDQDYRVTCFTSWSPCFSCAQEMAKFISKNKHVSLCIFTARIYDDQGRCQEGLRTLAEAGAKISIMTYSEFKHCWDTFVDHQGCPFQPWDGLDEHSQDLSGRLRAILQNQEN
FAS-TE inh: blocks the thioesterase domain of human fatty acid synthase; recombinant FAS-TE, OMFH fluorogenic substrate, fluorescence endpoint; actives 0.67% (n = 360,000); inhibition, % at 15 µM; P49327; AID 602261;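 active means compounds whose normalised, plate-corrected inhibition of enzyme fluorescence in the single-dose primary screen is 50% or more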;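 further: 0% = DMSO with enzyme and 100% = substrate without enzyme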
APOBEC3A confirm: confirmation of human APOBEC3A DNA deaminase inhibitors; shares compounds with A3A deaminase; recombinant A3A, ssDNA deaminase UDG fluorescence assay; inhibition, % at 20 µM; actives 63% (n = 1,400); AID 493151;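 active means inhibition reaching a set limit, 80% of the first screen's cutoff, at 20 µM in any replicate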;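 further: plate controls were DMSO wells with A3A for no effect and wells lacking A3A enzyme for full effect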
UDG A3A counter: inhibits UDG, flagging false APOBEC3A inhibitors. shares compounds with A3A deaminase. UDG counterscreen, FAM/TAMRA uracil oligo fluorescence. inhibition, % at 20 µM. 1,000 tested, under 10 active; call rule not given here
Starred values were filed as active, the others as inactive; x = no result shown.

SMILES | GC-A act | A3A deaminase | GC-B act | APOBEC3G inh | FAS-TE inh | APOBEC3A confirm | UDG A3A counter
C/C=C\C(=O)Nc1cccc(C2=NOC3(C2)C[C@@H](C(N)=O)N(C(=O)C2(C)CC2)C3)c1 (stereo partly drawn) | 0 | 4 | -2 | 6 | -8 | x | x
N#CC1(NC(=O)COc2ccccc2[N+](=O)[O-])CCCCC1 | 2 | 48* | -9 | 3 | -2 | 22 | x
Cc1ccc(Cn2c(=N)c(C(=O)NCC3CCCO3)cc3c(=O)n4cccc(C)c4nc32)cc1 (stereo not drawn) | 40* | -5 | 37* | -3 | 10 | x | x
CCN(CC(=O)Nc1ccc(OC)cc1)C(=O)c1cc(-c2cccs2)nn1-c1ccccc1 | -8 | 78* | -4 | -11 | 13 | 1 | 5
CN(C)CCCNS(=O)(=O)c1ccc(N2CCC(c3ccc(Cl)cc3)=N2)cc1 | 6 | 1 | -13 | -5 | x | x | x
O=C(NCc1cccs1)C1CCN(S(=O)(=O)c2ccc([N+](=O)[O-])cc2)CC1 | 4 | x | -3 | x | x | x | x
COc1ccc(S(=O)(=O)N(C)C[C@H]2OCCCC[C@@H](C)Oc3ccc(NC(=O)CCC(F)(F)F)cc3C(=O)N([C@H](C)CO)C[C@@H]2C)cc1 | 3 | x | -1 | x | 20 | x | x
O=C(N[C@H](Cc1ccccc1)C(=O)N1CCCN(Cc2ccccc2F)CC1)[C@H]1O[C@@H](n2ccc(=O)[nH]c2=O)[C@H](O)[C@@H]1O | 3 | x | 8 | x | x | x | x
CCN(CC(=O)NCc1ccc(Cl)cc1)C(=O)/C=C/c1ccccc1 | -1 | -3 | 6 | -6 | 18 | x | x
O=C1c2ccccc2C(Nc2ccc(F)c(Cl)c2)N1Cc1ccco1 (stereo not drawn) | -4 | -1 | -11 | -4 | 16 | x | x
Cc1nc(/N=C(\N)NC(=O)c2ccccc2)nc2ccccc12 | 6 | 0 | -5 | -6 | 2 | x | x
C[N+]12CCCCC1[C@@H](CO)CCC2 (stereo partly drawn) | 1 | 56* | 1 | 22 | -5 | 71* | 2
CN1CCC(N(C)S(=O)(=O)c2ccc(NC(=O)COc3ccc(F)cc3)cc2)CC1 | 0 | 64* | 1 | 13 | -9 | 58* | -2
CCC(C(=O)Nc1ccccc1N1CCCC1)c1cccc(Cl)c1 (stereo not drawn) | -9 | x | -14 | x | x | x | x
C[n+]1cccc(C(=O)NNC(=O)C23CC4CC(CC(C4)C2)C3)c1 | 1 | 82* | 0 | 21 | -4 | 69* | -3
CC1(C)CC2CN(Cc3ccccc3)S(=O)(=O)N2C1 (stereo not drawn) | -3 | x | -3 | x | x | x | x
COn1cnnc1-c1ccccc1 | 2 | 47* | 0 | 18 | -11 | 6 | x
CCn1c(=O)c2ccccc2n(Cc2cccc([N+](=O)[O-])c2)c1=O | -1 | 1 | -3 | -1 | 38 | x | x
O=c1[nH]c(C2C3CC4CC(C3)CC2C4)nc2ccccc12 (stereo not drawn) | -5 | 49* | 2 | -4 | -10 | -10 | -2
CCOc1cc(N2CCOCC2)c(OCC)cc1NS(=O)(=O)c1ccc(Cl)s1 | -12 | 60* | -5 | 9 | -4 | 21 | x
CC(C)NC(=O)N[C@@H]1C[C@@H]2O[C@@H](CO)CC[C@@H]2O[C@@H]1CCc1ccc(-c2ccc(F)cc2)cc1 | 13 | x | -5 | x | x | x | x
CN1CCC(N(C)S(=O)(=O)c2ccc(NC(=O)COc3ccc([N+](=O)[O-])cc3)cc2)CC1 | -3 | 50* | -2 | 9 | -5 | 52* | -1
CCN(CC(=O)Nc1c(F)cccc1F)C(=O)CCNS(=O)(=O)c1ccc(C)c(C)c1 | 4 | 49* | 2 | -9 | -2 | 5 | 0
CCc1noc(C)c1C(=O)N(CCOC)c1c(N)n(CC(C)C)c(=O)[nH]c1=O | 2 | 43* | 3 | 6 | -5 | 2 | x
CCOc1ccc(N(CC(=O)Nc2c(C)n(C)n(-c3ccccc3)c2=O)S(=O)(=O)c2cccc3cccnc23)cc1 | -3 | x | -3 | x | x | x | x
SMILES | GC-A act | A3A deaminase | GC-B act | APOBEC3G inh | FAS-TE inh | APOBEC3A confirm | UDG A3A counter
Cc1ccccc1-n1c(-c2ccc(Br)o2)n[nH]c1=S | -2 | -1 | -3 | 27 | -8 | x | x
COC(=O)[C@]12C[C@H](CC(=O)N3CCCC3)C(=O)N(Cc3ccccc3)C1=C[C@H](C1CCCC1)O[C@@H]2C | -5 | x | 2 | x | x | x | x
Cc1cccc(C)c1NC(=O)CN(C)C(=O)c1cc(S(=O)(=O)N2CCOCC2)ccc1N1CCCC1 | 2 | 46* | 5 | 13 | -6 | -1 | x
Clc1ccc(-n2c(SCc3cccc4ccccc34)nnc2-c2ccco2)cc1 | -15 | x | -6 | x | x | x | x
COC(=O)C1CN(Cc2cn(Cc3ccc(C)cc3)nn2)CCS(=O)(=O)N1Cc1ccc(C)cc1 (stereo not drawn) | -4 | x | -9 | x | x | x | x
O=C(CN1C(=O)C2(OCCCO2)c2ccccc21)NCc1ccccc1Cl | 0 | x | 0 | x | x | x | x
CC(=O)C1(C(=O)Nc2cc(C)cc(C)c2)CC(c2ccccn2)=NO1 (stereo not drawn) | -7 | x | -8 | x | x | x | x
CN(C)/C=C(/C(=O)c1ccc(Cl)cc1)S(C)(=O)=O | -1 | 43* | -1 | 5 | -6 | 1 | x
CC(C)N1C(=O)CC2(CC[N+](C)(CCOC(=O)C(c3ccccc3)c3ccccc3)CC2)C1=O (stereo not drawn) | -1 | 60* | 0 | 18 | -3 | 27* | 5
O=C1OCCN1c1ccccc1 | 1 | x | 3 | x | -8 | x | x
CCCCN(C(=O)c1ccc([N+](=O)[O-])o1)c1c(N)n(CC(C)C)c(=O)[nH]c1=O | 4 | 44* | 1 | 9 | -4 | 9 | x
COc1ccc(Cl)cc1C(=O)NNC(=O)c1csc(N2CCOCC2)n1 | 0 | 41* | 0 | -6 | -8 | -4 | 3
Cc1sc2nc(COC(=O)CNC(=O)c3cc(F)ccc3F)[nH]c(=O)c2c1C | 0 | x | -8 | x | x | x | x
COCCN1Cc2cc(C(=O)OC)c3c(c2C1=O)c1cc(F)ccc1n3S(=O)(=O)c1ccc(C)cc1 | -1 | x | 0 | x | x | x | x
C[C@H]1CN([C@@H](C)CO)C(=O)c2cccc(NC(=O)Nc3ccc(C(F)(F)F)cc3)c2O[C@@H]1CN(C)Cc1ccc(Cl)c(Cl)c1 | -4 | 6 | 4 | 9 | 77* | x | x
CC(=O)c1ccc(NC(=O)CSc2nc3[nH]ncc3c(=O)[nH]2)cc1 | 1 | 0 | -1 | -5 | -8 | x | x
COc1ccc(CCNC(=O)Cc2c(Cl)cccc2Cl)cc1 | -4 | 44* | 3 | 3 | -3 | 7 | x
O=C(COCc1ccccc1)N1CC[C@H]2[C@H](CCCN2Cc2ccc(F)cc2)C1 | 4 | x | 2 | x | x | x | x
CCn1c(C)cc(/C=C2\NC(=O)N(Cc3ccc(Cl)cc3)C2=O)c1C | 19 | 2 | 49* | -3 | 2 | x | x
CC(C)CC[n+]1ccccc1/C=C/c1ccc(N(C)C)cc1 | -16 | 56* | -16 | -13 | -7 | 54* | -4
